Consider 11 compounds from ChEMBL document CHEMBL3988442, “University of Dundee, Small-Polar-MMV Screening Library” (2021).

Molecules are shown by their SMILES. For some of these results: Entries with a potency or affinity are not part of this list.

What all share (design): scale not given: direction of the effect not stated beside the values
Assay [1] deals with Protein translocase subunit SecA (Escherichia coli (strain K12)) (UniProt P10408). The assay can be described thus: Assay to Identify E. coli SecA ATPase Inhibitors. The format is functional. Particulars: 30 µM.
Chain of Protein translocase subunit SecA (Escherichia coli (strain K12)) (P10408 whole entry): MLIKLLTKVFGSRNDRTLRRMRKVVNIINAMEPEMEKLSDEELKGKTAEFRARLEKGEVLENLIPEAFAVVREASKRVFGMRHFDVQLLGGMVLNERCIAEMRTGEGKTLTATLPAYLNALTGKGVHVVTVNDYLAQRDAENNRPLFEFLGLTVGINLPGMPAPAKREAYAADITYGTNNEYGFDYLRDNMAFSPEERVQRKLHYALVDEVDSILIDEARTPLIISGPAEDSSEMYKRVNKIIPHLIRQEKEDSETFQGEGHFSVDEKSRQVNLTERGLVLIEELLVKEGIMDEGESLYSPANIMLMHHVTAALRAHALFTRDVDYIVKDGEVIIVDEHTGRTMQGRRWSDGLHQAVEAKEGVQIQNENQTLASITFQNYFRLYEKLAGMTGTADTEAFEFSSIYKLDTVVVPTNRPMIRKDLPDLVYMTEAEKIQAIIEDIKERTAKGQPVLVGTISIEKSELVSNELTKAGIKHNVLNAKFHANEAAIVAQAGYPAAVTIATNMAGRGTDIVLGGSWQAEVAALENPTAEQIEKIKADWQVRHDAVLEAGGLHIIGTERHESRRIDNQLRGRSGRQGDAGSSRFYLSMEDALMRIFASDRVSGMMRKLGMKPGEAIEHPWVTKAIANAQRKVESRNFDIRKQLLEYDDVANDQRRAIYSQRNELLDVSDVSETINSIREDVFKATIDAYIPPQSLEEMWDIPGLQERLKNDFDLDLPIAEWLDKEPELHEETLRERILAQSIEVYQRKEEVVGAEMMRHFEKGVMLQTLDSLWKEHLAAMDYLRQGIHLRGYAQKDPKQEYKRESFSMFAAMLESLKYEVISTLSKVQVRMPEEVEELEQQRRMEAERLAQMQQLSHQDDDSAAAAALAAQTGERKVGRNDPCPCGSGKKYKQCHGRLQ
Assay [2] has as its target T1, Ubiquitin-activating enzyme e1, putative (Leishmania donovani (strain BPK282A1)) (UniProt E9BSI1).
T1 sequence (whole entry): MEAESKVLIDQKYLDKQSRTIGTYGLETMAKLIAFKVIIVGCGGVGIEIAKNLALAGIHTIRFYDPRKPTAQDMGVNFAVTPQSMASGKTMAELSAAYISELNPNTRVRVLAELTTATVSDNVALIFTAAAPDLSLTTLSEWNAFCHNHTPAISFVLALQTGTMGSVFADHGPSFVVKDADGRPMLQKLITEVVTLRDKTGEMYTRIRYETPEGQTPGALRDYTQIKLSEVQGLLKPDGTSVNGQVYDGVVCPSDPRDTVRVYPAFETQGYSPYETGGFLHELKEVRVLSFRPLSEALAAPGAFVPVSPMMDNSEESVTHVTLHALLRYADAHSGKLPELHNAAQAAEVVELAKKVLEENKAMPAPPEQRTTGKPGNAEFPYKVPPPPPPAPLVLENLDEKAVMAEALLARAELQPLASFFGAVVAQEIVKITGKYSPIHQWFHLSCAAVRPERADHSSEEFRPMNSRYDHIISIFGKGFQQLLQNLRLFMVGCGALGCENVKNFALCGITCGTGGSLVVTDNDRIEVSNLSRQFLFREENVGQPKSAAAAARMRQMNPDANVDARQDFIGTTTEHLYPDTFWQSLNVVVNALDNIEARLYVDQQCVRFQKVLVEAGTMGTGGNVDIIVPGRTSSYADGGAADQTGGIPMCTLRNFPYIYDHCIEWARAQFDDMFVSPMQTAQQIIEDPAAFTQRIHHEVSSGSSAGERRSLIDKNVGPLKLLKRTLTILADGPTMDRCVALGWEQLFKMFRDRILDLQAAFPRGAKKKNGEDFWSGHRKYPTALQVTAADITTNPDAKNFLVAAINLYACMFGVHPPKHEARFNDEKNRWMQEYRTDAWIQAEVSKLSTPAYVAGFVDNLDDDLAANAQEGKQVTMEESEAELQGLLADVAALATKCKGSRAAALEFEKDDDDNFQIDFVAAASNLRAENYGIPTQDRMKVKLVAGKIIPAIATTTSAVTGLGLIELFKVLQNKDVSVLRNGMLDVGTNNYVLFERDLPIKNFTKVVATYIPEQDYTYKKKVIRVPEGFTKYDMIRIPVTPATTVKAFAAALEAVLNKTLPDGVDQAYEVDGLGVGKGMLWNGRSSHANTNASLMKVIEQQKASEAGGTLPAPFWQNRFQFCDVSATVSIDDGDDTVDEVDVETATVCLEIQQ
The experiment in a line: Leishmania donovani Ubiquitin Activating Enzyme (LdE1). The format is functional. The conditions noted are these: 30 µM.

The target in assay [3] is AMP-activated protein kinase, AMPK (Homo sapiens) (UniProt P54646+O43741+P54619+Q9UGJ0+Q9Y478+Q13131+Q9UGI9). The assay can be described thus: AMP-dependent Kinase enzyme assay. An in vitro enzyme assay that detects ADP turnover that is directly proportional to AMPK activity. This uses naive AMPK that is activated during the assay with MK-8722. The format is functional. Particulars: 30 µM.

Assay [4] deals with Sialic acid-binding Ig-like lectin 9 (Homo sapiens) (UniProt Q9Y336). The assay can be described thus: Hs-Siglec9 ALPHAscreen SOP 20170721. The conditions noted are these: 10 µM. Background: Alpha assays give light when donor and acceptor beads are brought close together.
Chain of Sialic acid-binding Ig-like lectin 9 (Homo sapiens) (Q9Y336 whole entry): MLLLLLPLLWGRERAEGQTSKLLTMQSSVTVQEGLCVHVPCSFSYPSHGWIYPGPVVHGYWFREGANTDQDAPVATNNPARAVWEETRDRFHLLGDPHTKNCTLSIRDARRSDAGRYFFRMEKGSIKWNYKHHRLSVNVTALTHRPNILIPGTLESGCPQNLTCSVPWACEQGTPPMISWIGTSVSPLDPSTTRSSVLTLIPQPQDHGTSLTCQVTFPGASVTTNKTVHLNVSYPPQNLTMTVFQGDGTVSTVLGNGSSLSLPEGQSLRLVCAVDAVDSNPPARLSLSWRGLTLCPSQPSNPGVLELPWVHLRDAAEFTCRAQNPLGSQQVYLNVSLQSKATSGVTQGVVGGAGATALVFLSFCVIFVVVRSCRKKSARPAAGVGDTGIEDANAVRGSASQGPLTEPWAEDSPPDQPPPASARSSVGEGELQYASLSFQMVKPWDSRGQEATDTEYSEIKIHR
For assay [5], the system named is Trypanosoma cruzi. The experiment in a line: Trypanosoma cruzi phosphomannomutase and mannose-1-phosphate guanylyltransferase assay. The format is functional. Particulars: 10 µM.
In assay [6] the target is T2, Arginase-2, mitochondrial (Homo sapiens) (UniProt P78540).
T2 sequence (whole entry): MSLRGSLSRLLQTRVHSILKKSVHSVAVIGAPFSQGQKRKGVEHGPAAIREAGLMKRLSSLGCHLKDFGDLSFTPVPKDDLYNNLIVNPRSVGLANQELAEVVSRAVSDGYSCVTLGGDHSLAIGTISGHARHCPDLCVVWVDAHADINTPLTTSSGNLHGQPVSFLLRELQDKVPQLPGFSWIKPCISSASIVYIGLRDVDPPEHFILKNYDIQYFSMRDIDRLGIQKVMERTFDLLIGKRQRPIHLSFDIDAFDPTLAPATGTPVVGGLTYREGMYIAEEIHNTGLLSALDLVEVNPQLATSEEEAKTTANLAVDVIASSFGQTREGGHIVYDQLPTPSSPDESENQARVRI
The experiment in a line: in vitro enzyme assay to detect the production of urea directly proportional to the activity of Arginase II. Note: in the data most compounds retested in dose-response had high values. The format is functional. Particulars: 33.3 µM.

For assay [7], the target named is T3, Proteasome subunit beta (Trypanosoma cruzi) (UniProt O96673).
T3 sequence (whole entry): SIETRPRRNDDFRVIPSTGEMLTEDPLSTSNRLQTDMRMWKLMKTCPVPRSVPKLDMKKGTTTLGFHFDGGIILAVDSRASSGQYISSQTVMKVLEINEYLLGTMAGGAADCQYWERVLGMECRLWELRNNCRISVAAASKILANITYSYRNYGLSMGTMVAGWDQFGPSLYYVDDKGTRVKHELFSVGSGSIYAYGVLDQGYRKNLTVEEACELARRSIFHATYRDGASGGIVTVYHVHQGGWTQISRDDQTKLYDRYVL
The assay can be described thus: Trypanosoma cruzi proteasome chymotrypsin-like activity (TcProtChymo) assay. Note: in the data most compounds retested in dose-response had high values. The format is functional. Particulars: 9.37 µM.

The species entered for assay [8] is Homo sapiens. The assay can be described thus: To identify inhibition of the IFN signalling (Jak-Stat) pathway via expression of an eGFP reporter gene under the control of an IFN-stimulated response element (ISRE) containing MxA promoter. The format is functional. The conditions noted are these: 30 µM. On the technique in general: In a reporter assay the amount or activity of a reporter protein is the signal.

Assay [9] addresses T4, Tyrosyl-tRNA synthetase, putative (Trypanosoma cruzi (strain CL Brener)) (UniProt Q4DSP6).
T4 sequence (whole entry): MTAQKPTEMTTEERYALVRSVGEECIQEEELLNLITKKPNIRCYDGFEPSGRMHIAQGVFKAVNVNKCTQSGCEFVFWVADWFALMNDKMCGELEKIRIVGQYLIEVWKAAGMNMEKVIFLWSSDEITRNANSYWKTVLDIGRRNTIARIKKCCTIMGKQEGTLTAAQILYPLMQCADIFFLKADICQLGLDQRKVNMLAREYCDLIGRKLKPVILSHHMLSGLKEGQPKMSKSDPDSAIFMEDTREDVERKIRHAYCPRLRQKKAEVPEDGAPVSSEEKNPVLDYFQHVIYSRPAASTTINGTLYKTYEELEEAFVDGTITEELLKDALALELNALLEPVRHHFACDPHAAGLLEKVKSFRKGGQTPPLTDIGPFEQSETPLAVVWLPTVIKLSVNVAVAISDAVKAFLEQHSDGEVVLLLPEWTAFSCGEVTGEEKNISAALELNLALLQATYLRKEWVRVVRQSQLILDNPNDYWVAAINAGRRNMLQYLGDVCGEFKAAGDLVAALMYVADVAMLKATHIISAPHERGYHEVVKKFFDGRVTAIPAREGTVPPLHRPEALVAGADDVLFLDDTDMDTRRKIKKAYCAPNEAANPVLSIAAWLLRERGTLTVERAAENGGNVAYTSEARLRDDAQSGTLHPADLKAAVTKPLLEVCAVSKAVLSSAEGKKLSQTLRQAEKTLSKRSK
The assay can be described thus: Trypanosoma cruzi tyrosyl tRNA synthetase (TcYRS) _High Tyrosine SOP. Note: in the data most compounds retested in dose-response had high values. The format is functional. Particulars: 30 µM.

Assay [10] deals with T4, Tyrosyl-tRNA synthetase, putative (Trypanosoma cruzi (strain CL Brener)). The experiment in a line: Trypanosoma cruzi tyrosyl tRNA synthetase (TcYRS) SOP. It counts as functional. The conditions noted are these: 30 µM.
Assay [11] deals with Chromo domain-containing protein 1 (Saccharomyces cerevisiae (strain ATCC 204508 / S288c) (Baker's yeast)) (UniProt P32657). The assay can be described thus: ScCHD-1 Enzyme Inhibition Assay. Note: in the data most compounds retested in dose-response had high values. It counts as functional. The conditions noted are these: 30 µM.
Chain of Chromo domain-containing protein 1 (Saccharomyces cerevisiae (strain ATCC 204508 / S288c) (Baker's yeast)) (P32657 whole entry, the tested form may be a part): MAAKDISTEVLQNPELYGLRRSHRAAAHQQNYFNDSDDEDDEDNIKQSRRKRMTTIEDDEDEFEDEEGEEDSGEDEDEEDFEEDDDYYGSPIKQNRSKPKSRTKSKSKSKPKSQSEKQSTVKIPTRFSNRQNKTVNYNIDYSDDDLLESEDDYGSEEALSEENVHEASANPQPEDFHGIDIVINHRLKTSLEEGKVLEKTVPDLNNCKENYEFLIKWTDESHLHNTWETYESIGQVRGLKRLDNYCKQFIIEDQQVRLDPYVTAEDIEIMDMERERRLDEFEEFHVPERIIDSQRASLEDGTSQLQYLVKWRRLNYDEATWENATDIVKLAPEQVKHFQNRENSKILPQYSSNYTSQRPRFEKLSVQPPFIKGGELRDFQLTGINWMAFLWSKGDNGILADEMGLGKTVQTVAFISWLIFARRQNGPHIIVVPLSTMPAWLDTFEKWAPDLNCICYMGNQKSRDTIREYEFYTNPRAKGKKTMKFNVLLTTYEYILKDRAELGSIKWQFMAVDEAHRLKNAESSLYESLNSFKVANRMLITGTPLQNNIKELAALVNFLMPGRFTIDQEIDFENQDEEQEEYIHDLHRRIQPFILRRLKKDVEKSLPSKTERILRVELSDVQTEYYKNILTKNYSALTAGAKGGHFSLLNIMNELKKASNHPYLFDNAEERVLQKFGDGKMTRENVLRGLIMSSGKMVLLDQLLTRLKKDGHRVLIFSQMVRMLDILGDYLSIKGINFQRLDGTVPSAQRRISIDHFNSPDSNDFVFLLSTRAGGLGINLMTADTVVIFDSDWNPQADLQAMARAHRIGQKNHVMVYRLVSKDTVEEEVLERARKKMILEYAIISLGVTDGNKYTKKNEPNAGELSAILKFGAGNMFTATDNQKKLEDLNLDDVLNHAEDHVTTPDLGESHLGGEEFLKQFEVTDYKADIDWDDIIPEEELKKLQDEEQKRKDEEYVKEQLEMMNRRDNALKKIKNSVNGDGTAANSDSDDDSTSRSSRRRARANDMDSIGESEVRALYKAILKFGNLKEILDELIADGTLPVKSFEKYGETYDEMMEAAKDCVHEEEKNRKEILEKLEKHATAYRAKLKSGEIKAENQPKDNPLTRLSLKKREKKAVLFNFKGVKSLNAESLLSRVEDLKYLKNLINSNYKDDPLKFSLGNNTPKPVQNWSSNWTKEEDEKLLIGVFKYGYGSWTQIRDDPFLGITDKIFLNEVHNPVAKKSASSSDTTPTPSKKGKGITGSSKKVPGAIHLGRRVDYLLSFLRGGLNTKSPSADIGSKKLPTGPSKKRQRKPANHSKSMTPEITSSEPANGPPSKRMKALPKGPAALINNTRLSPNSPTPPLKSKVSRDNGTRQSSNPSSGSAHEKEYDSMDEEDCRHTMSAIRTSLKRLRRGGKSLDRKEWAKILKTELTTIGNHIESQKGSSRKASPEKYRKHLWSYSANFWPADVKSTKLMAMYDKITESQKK

As for `NC(=O)Cc1ccc(NC(=O)C2CCOCC2)cc1`, the Percent Effect in [1] is -3.03%; in assay [2] it was 10.8%; in assay [3], -5.71%; in assay [4], -1.1%; in assay [5], -7.52%; in assay [6], 2.03%. Further, the Percent Effect in assay [7] is 11.5%; in assay [8], 19.3%; in [9], 5.94%; in assay [10], 15.8%; in assay [11] it was -1.7%.

As to `O=C(NCCCNC(=O)c1cccc(O)c1)NCc1ccccc1F`, the Percent Effect in assay [1] is -2.42%; in assay [2] it was 15.8%; in [3], 0.229%; in [4], 0.609%; in assay [5], 2.63%; in assay [6], -5.92%. Also, the Percent Effect in [7] was 14.9%; in assay [8] it was 1.72%; in assay [9], 3.19%; in assay [10], 15.6%; in assay [11], -3.65%.

On to `CCc1cnc(CN(C)C2CCN(CCc3cccs3)C2)o1` (stereo unspecified), for which the Percent Effect in [1] was -4.76%; in assay [2] it was 15.8%; in assay [3] it was -3.51%; in [4], -0.997%; in [5], -2.89%; in assay [6], -5.4%. For the same compound, the Percent Effect in assay [7] is 12.3%; in assay [8], 2.05%; in assay [9], 10.3%; in assay [10] it was 18.5%; in [11], -5.25%.

Take `Cc1cc(C2CCCN(CCc3ccccn3)C2)n[nH]1` (stereo unspecified): the Percent Effect in assay [1] was -4.83%; in assay [2], 2.53%; in assay [3], -4%; in [4], 3.7%; in assay [5], 9.73%; in assay [6], 1.14%. Moreover, the Percent Effect is -1.23% in [7]; -3.32% in assay [8]; -7.39% in [9]; 11.4% in assay [10]; -2.02% in assay [11].

Take `Cc1nc2ccccc2nc1CN(C)CC1CCCN1c1cccnn1` (stereo unspecified): the Percent Effect in assay [1] was -5.25%; in assay [2], 5.2%; in [3], 0.00702%; in assay [4], -11.8%; in assay [5], 3.23%; in [6], 1.47%. Besides, the Percent Effect is 5.58% in [7]; 21.9% in assay [8]; 10.5% in assay [9]; 2.35% in [10]; -19.8% in [11].

Regarding `Cc1noc(C)c1CNc1cc(N2CCCC2CO)ncn1` (stereo unspecified), the Percent Effect is -2.84% in assay [1]; 6.33% in [2]; -25.2% in [3]; 4.54% in assay [4]; 1.54% in [5]; 1.5% in assay [6]. Also, the Percent Effect was 1.03% in assay [7]; -8.87% in assay [8]; 0% in [9]; 12.7% in assay [10]; -23.1% in assay [11].

Regarding `O=C(NC1CCC1)[C@@H]1C[C@@H]2CCN(Cc3cccs3)C[C@@H]2O1`, the Percent Effect was -2.68% in [1]; -2.67% in [2]; 10.9% in assay [3]; -2.43% in [4]; -0.197% in assay [5]; 2.56% in [6]. The Percent Effect is 7.67% in assay [7]; 28.3% in assay [8]; 3.19% in assay [9]; 11.5% in assay [10]; -2.54% in [11].

For `CN1CC(=O)N(c2ccccc2)CC12CCN(Cc1cccnc1)C2` (stereo unspecified), the Percent Effect in [1] was -2.77%; in [2], 0%; in [3], 0.129%; in assay [4], 2.38%; in [5] it was -0.397%; in [6], 2%. Moreover, the Percent Effect is 5.74% in [7]; 3.56% in [8]; 4.17% in assay [9]; 1.24% in assay [10]; 5.73% in [11].

Regarding `CNc1cc(N2CCCC2CNCc2c[nH]nc2C(C)(C)C)ncn1` (stereo unspecified), the Percent Effect in assay [1] is -3.59%; in assay [2], 0%; in assay [3], -14.4%; in assay [4] it was -4.25%; in assay [5] it was -4.88%; in [6], -4.17%. Moreover, the Percent Effect in assay [7] is 6%; in [8], -0.674%; in assay [9], 5.94%; in assay [10], 6.1%; in assay [11], 0.0939%.

`O=C(NCC1CCS(=O)(=O)C1)c1sccc1-c1ccc(F)cc1` (stereo unspecified): the Percent Effect is -4.74% in assay [1]; -54% in assay [2]; -1.29% in assay [3]; 24.1% in assay [4]; 8.5% in assay [5]; 4.71% in [6]. For the same compound, the Percent Effect in assay [7] came out at 13.3%; in [8] it was 4.09%; in [9], 4.3%; in [10], 18.5%; in assay [11], 0.115%.

In the case of `c1ccc(-c2noc(CN3CCc4cncnc4C3)n2)nc1`, the Percent Effect in assay [1] was -3.61%; in [2] it was 10.5%; in [3], -27.7%; in [4], 10.3%; in [5] it was 8.65%; in assay [6], 1.92%. In addition, the Percent Effect in [7] was 9.02%; in [8], -4.25%; in assay [9], 13.2%; in assay [10], 12.2%; in assay [11], -10.6%.
